Source: PubChem BioAssay (National Center for Advancing Translational Sciences (NCATS))
TDP1 cell noCPT: qHTS for Inhibitors of human tyrosyl-DNA phosphodiesterase 1 (TDP1): qHTS in cells in absence of CPT. Potency, µM (doses to about 46.2 µM), inactives show at the highest dose activity change, negative = growth inhibition, actives largely listed as inhibitors. 420,000 compounds, 15% hits. DT40 Tdp1-/- hTDP1 cells, no CPT, ATP luminescence, 48 h; note: potency is the fitted concentration of half-maximal effect; nearly all actives have a fitted effect of over 55% in size
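Chicken DT40 Tdp1-/- cells complemented with human TDP1, screened without camptothecin (DMSO vehicle only), 400 cells/well. Compounds pin-transferred, cells incubated at 37 °C for at least 48 hr. Growth read as ATP-dependent luminescence (CellTiter-Glo, 30 min at RT).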
HT1080NT lethal: qHTS for induction of synthetic lethality in tumor cells producing 2HG: qHTS for the HT-1080-NT fibrosarcoma cell line; HT-1080-NT fibrosarcoma viability, CellTiter-Glo ATP luminescence, 48 h; Potency, µM (highest dose often 46.1 µM), for inactives: top-dose activity, negative = less viability, usual class: cytotoxic; 360,000 compounds, 1.6% hits;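 note: NT is the 2HG producing partner of a matched IDH1 knockdown line; potency is the fitted concentration of half-maximal effect; 0% = DMSO-treated cells and -100% = media-only wells without cells; nearly all actives have a fitted effect of over 55% in size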
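HT-1080-NT; 750 cells/well; 5% FBS RPMI; 48 h compound, 37 degrees C; CellTiter-Glo luminescence; curve fitting and curve-class assignment.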
HT1080 IDH1KD tx: qHTS for induction of synthetic lethality in tumor cells producing 2HG: qHTS for the HT-1080-IDH1KD cell line; HT-1080 IDH1 knockdown viability, ATP luminescence, 48 h; Potency, µM (titrated, usually from 46.1 µM), inactives show at the top dose activity, negative = toxicity, hits mostly cytotoxic; 360,000 compounds, 2% hits;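 note: potency is the fitted concentration of half-maximal effect; 0% = DMSO wells and -100% = cell-free medium wells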
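IDH1KD HT-1080 cells, 750/well, RPMI + 5% FBS; compound pinned after 2 h settling; 48 h, 37 °C; CellTiter-Glo luminescence; % activity normalised to DMSO and no-cell wells; curves fitted, classed by r2 and efficacy.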
DT40 TDP1 CPT: qHTS for Inhibitors of human tyrosyl-DNA phosphodiesterase 1 (TDP1): qHTS in cells in presence of CPT; chicken DT40 Tdp1-/-;hTDP1 cells + 20 nM CPT, ATP luminescence, 48 h; Potency, µM (doses to about 46.2 µM), without a hit: top-dose activity change, negative = growth inhibition, usual class: inhibitors; 420,000 compounds, 12% hits; AID 686979, 2013; note: potency is the fitted concentration of half-maximal effect; nearly all actives have a fitted effect of over 55% in size
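Cell growth measured by CellTiter-Glo luminescence after a minimum 48 h, 37 C compound exposure with 20 nM CPT in Tdp1-knockout DT40 cells stably expressing hTDP1, seeded 400/well; qHTS titration format.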
IL-1B inflam inh: qHTS for Inhibitors of Inflammasome Signaling: IL-1-beta AlphaLISA Primary Screen; activity change, % at 57.5 µM; THP-1 LPS/ATP IL-1B secretion, AlphaLISA, 16 h; active compounds read low; AID 743279, 2014; 360,000 compounds, 4.7% hits; in the data active = activity change below about -50%; inconclusive = mostly about -30% to -49%
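Secreted IL-1B measured by AlphaLISA bead assay after 16 h compound exposure of THP-1 cells; compounds (final up to 57.5 uM) added 1 h before LPS (250 ng/mL) and ATP (1.25 mM) stimulation; lower signal means less secretion.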
* hit, by the source's call; ? = inconclusive; · = no result given; [ ] = remark or other dose. Only some compounds are listed: those with a hit (about 19% of all), similar ones and a draw of the others. Unless noted, calls come from the whole dose curve; as a rule, active = well fitted curve in the direction sought with a large enough effect; inconclusive = small, poorly fitted or top-dose-only effect, or another doubt; inactive = no such curve, though single readings can be large; an effect the other way counts as inactive or inconclusive. Unless noted, % is set by controls: 0 for no effect and ±100 for the full control effect.

SMILES	TDP1 cell noCPT	HT1080NT lethal	HT1080 IDH1KD tx	DT40 TDP1 CPT	IL-1B inflam inh
O=C(CCOc1ccccc1)N1CCN(c2ccc(O)cc2)CC1	?	1.46µM*	4.61µM*	?	29.7
COc1ccc(/C=N/Nc2ncnc3c2[nH]c2ccccc23)c(OC)c1OC	-29.4%	-3.9%	-2.6%	-15.4%	16.0
Cn1nc(CC(=O)Nc2cccc3ncccc23)c2ccccc2c1=O	20.6µM*	-9.8%	?	13µM*	54.0
CCCOc1ccccc1-n1sc2c(c1=S)-c1cc(OC)cc3c1N(C(=O)C3=O)C2(C)C	16.4µM*	?	?	16.4µM*	-4.0
COc1ccccc1-c1cc(NC(=O)COc2ccccc2Cl)n(-c2ccccc2)n1	-20.5%	·	·	-23.9%	·
CS(=O)(=O)c1ccc(Sc2nc3ccccc3[nH]2)c([N+](=O)[O-])c1	?	-0.6%	-3.9%	?	?
CCn1c(C(=O)N2CCC(C(=O)N3CCN(c4ccc(OC)cc4)CC3)CC2)cc2sccc21	13µM*	·	·	9.2µM*	·
COc1cccc(-n2c(C)nc3cc(C(=O)O)ccc32)c1	-4.3%	-13.9%	11.0%	-9.6%	17.3
O=C(N/N=C/C(Br)=C/c1ccccc1)c1cc(-c2ccco2)[nH]n1	8.2µM*	?	?	6.51µM*	-68.3*
COc1ccccc1CNS(=O)(=O)c1cc2c3c(c1)CCN3C(=O)CC2	?	0.0%	-1.3%	?	10.7
Cc1csc(=O)n1CCC(=O)OCC(=O)c1ccc(Br)cc1	-7.6%	-0.6%	-3.5%	-16.5%	12.8
COc1ccccc1OCCn1c(=S)[nH]c2ccccc21	?	-26.7%	?	18.4µM*	10.7
CCCCCCCCCCCCCCC[C@@H](O)[C@H](CO)NC(C)=O	6.4%[4.12 µM]	·	·	8.4%[4.12 µM]	·
Cc1[nH]n(-c2ccccc2)c(=O)c1C(C[N+](=O)[O-])c1ccc(F)cc1 (centres undefined)	11.6µM*	-0.4%	7.5%	7.31µM*	-12.1
O=C(NCc1ccc(C(F)(F)F)cc1)c1cccc2c(-c3cccnc3)coc12	-29.7%	?	?	?	0.0
O=C(NCc1ccco1)c1cccc2ccccc12	-2.1%	18.5%	25.8%	13.9%	-0.9
COCCNc1nc(Oc2ccc(Cl)c(Cl)c2)c2sccc2n1	-27.7%	1.0%	3.5%	?	-23.1
CC(O)(COc1ccccc1)c1ccc2c(c1)CN(Cc1ccccn1)CCO2 (centres undefined)	-20.1%	·	·	-1.3%[9.04 µM]	·
COc1cc(C(=O)Nc2ccc(Nc3ccccc3)cc2)cc(OC)c1OC	?	-23.6%	-25.7%	?	-56.1*
O=C(/C=C/c1ccccc1[N+](=O)[O-])Nc1cc(S(=O)(=O)N2CCOCC2)ccc1N1CCOCC1	3.2%	5.4%	0.0%	2.0%	-9.1
CCc1ccc(S(=O)(=O)NCCc2csc3nc(-c4ccccc4)nn23)s1	23.1µM*	·	·	20.6µM*	·
CCCC(=O)N/C(N)=N/c1nc(C)c2cc(C)ccc2n1	23.1µM*	1.7%	-15.6%	18.4µM*	-20.4
CC(=O)N1CCc2c(sc3c2c(=O)n(Cc2ccccc2)c(=O)n3Cc2ccccc2F)C1	20.6µM*	·	·	20.6µM*	·
Nc1cc2c(cc1N)-c1ccccc1C2	16.4µM*	-4.7%	-19.3%	?	-51.8*
Cn1c(=O)c2cccnc2c(=O)n1C	9.3%	4.1%	4.6%	-0.2%	24.5
SMILES	TDP1 cell noCPT	HT1080NT lethal	HT1080 IDH1KD tx	DT40 TDP1 CPT	IL-1B inflam inh
CCOc1cc(/C=N/O)cc(Br)c1OCC	-28.3%	-4.2%	-9.3%	-2.4%	-1.8
COc1ccccc1NC(=O)Cn1nnc(-c2ccccc2NS(=O)(=O)c2ccccc2)n1	18.4µM*	-5.5%	-16.3%	13µM*	4.3
CC1(C)CC(NC(=O)C(Cl)(Cl)Cl)CC(C)(C)N1	0.2%	0.8%	13.5%	8.5%	-21.0
COc1ccc(-c2nnc(SCC(=O)Nc3cccc(Cl)c3C)nc2-c2ccc(OC)cc2)cc1	10.3µM*	·	·	?	·
CCN(CC(=O)Nc1ccc(NC(C)=O)cc1)C(=O)c1ccc(Sc2nncn2C)c([N+](=O)[O-])c1	-0.5%	0.8%	6.3%	-3.8%	12.3
COc1ccc(NC(=O)Cn2nnc(-c3ccccc3NS(=O)(=O)c3ccc(OC)cc3)n2)cc1	?	-20.5%	?	?	40.4
COc1cc(C=C2C(=O)c3ccccc3C2=O)cc(OC)c1	-29.8%	-0.7%	5.9%	-6.7%	-7.9
CCOC(=O)N1CCN(C2CCCN(C(=O)c3ccccc3N(C)C)C2)CC1 (centres undefined)	-6.1%	0.5%	0.9%	3.1%	-14.3
Cc1ccc(OCC(=O)Nc2ccc(Cl)c(-c3nc4ncccc4o3)c2)c(C)c1	14.6µM*	·	·	?	·
CC(C)C(=O)Nc1ccc2nn(-c3ccccc3)nc2c1	?	-11.0%	-10.9%	?	-2.6
Cc1cc(C)cc(C(=O)OCC(=O)Nc2ncccn2)c1	-8.1%	4.7%	12.6%	-0.6%	-18.2
O=C(Nc1ccccc1)n1cc(-c2ccccn2)c(N2CCOCC2)n1	?	-2.4%	-3.5%	-7.9%	36.1
COc1ccc(CN2CCN(C(=O)CCC(=O)Nc3nnc(CC(C)C)s3)CC2)cc1F	4.61µM*	-4.9%	0.0%	3.26µM*	8.9
